This is an account of results in PubChem BioAssay (NCI).

This is part of a sample that, as a whole, favours compounds with a hit. Of some 83,000 tested, about 20% had one in any assay.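 Values shown are percent growth following 48 h exposure of cells in 96-well plates to a single concentration of compound; below 10 was considered active.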 A number with no mark means an inactive call. The source made the active and inactive calls.

Among the test systems are HCT-15 colon; HT29 colon; SNB-75 CNS; SNB-19 CNS; U251 CNS; PC-3 prostate; SK-MEL-5 melanoma; UACC-62 melanoma; LOX IMVI melanoma; SK-MEL-28 melanoma.
Experiment in all cases: NCI-60 one-dose screen, 48 h (100 = growth as untreated, 0 = no growth, -100 = all killed)
Details in all cases: 10 µM unless noted

In the case of `CC(C)n1cc(C2=C(c3cccc4ccccc34)C(=O)NC2=O)c2cc(Br)ccc21`, the growth with HCT-15 colon is 43.1%; in the experiment with HT29 colon, 43.1%; with SNB-75 CNS, 38.6%; in the experiment with SNB-19 CNS, 82.6%; with U251 CNS it was 60.4%; in the experiment with PC-3 prostate, 57.8%. Also, the growth in the experiment with SK-MEL-5 melanoma is -0.736% (active); in the experiment with UACC-62 melanoma it was 60%; in the experiment on LOX IMVI melanoma, 1.07% (active); in the experiment with SK-MEL-28 melanoma, 90.7%.
With `Nc1nc(N)c2c(n1)NC(c1cccc(Nc3ccnc4cc(C(F)(F)F)ccc34)c1)CC(c1ccc(Cl)cc1)=N2` (stereo not given), the growth in the experiment on HCT-15 colon was 20.3%; in the experiment with HT29 colon, 10.6%; in the experiment on SNB-75 CNS, 47.9%; in the experiment with SNB-19 CNS, 62.8%; in the experiment on U251 CNS it was 36.7%; in the experiment with PC-3 prostate, 32.4%. Besides, the growth in the experiment with SK-MEL-5 melanoma is 47.2%; in the experiment on UACC-62 melanoma, 76.3%; in the experiment on LOX IMVI melanoma, 37.5%; with SK-MEL-28 melanoma, 80.7%.
`CCCN1C(=O)N(CCC)C2C1NC(=S)N2/N=C/C=C/c1ccccc1OC` (stereo not given): the growth in the experiment with HCT-15 colon was 19.3%; with HT29 colon it was 2.43% (active); with SNB-75 CNS, -17.4% (active); with SNB-19 CNS, 24.6%; with U251 CNS, 11.9%; in the experiment on PC-3 prostate, 28.7%. For the same molecule, the growth in the experiment with SK-MEL-5 melanoma was 26.9%; in the experiment with UACC-62 melanoma, 28.5%; with LOX IMVI melanoma, 41%; with SK-MEL-28 melanoma, 50%.
On to `Nc1nc(=O)n([C@H]2CC=C(CO)O2)cc1F`, for which the growth in the experiment with HCT-15 colon is 101%; with HT29 colon it was 91.9%; with SNB-75 CNS it was 102%; in the experiment on SNB-19 CNS, 96.3%; in the experiment with U251 CNS it was 95%; in the experiment on PC-3 prostate, 92.1%. The growth was 100% in the experiment on SK-MEL-5 melanoma, 92.4% with UACC-62 melanoma, 92.5% in the experiment on LOX IMVI melanoma and 105% in the experiment with SK-MEL-28 melanoma.
`O=[N+]([O-])c1ccc(Oc2cccc3c(Oc4ccc([N+](=O)[O-])cc4[N+](=O)[O-])cccc23)c([N+](=O)[O-])c1`: the growth is 100% in the experiment on HCT-15 colon; 97% in the experiment on HT29 colon; 81.6% with SNB-75 CNS; 84.7% with SNB-19 CNS; 87% in the experiment with U251 CNS; 79.7% with PC-3 prostate. In addition, the growth is 86.7% with SK-MEL-5 melanoma, 76.5% with UACC-62 melanoma, 78.4% with LOX IMVI melanoma and 110% in the experiment on SK-MEL-28 melanoma.
Regarding `CNC(=O)c1cc(Oc2ccc3nc(NC(=O)c4cc(C(F)(F)F)cc(C(F)(F)F)c4)sc3c2)ccn1`, the growth in the experiment with HCT-15 colon was 32.1%; with HT29 colon, 31.5%; with SNB-75 CNS, 28.5%; in the experiment with SNB-19 CNS, 15.5%; in the experiment with U251 CNS it was 14.2%; with PC-3 prostate it was 8.79% (active). Besides, the growth with SK-MEL-5 melanoma was -39.9% (active); in the experiment on UACC-62 melanoma, 2.25% (active); in the experiment on LOX IMVI melanoma, 27.4%; in the experiment on SK-MEL-28 melanoma, 26.4%.
As for `O=c1ccc2c(ccc3ncccc32)o1`, the growth with HCT-15 colon is 108%; in the experiment on HT29 colon, 99.9%; in the experiment on SNB-75 CNS it was 105%; in the experiment on SNB-19 CNS, 118%; in the experiment with U251 CNS, 109%; in the experiment on PC-3 prostate, 94.3%. Moreover, the growth with SK-MEL-5 melanoma was 95%; in the experiment with UACC-62 melanoma, 112%; with LOX IMVI melanoma it was 102%; in the experiment with SK-MEL-28 melanoma, 113%.
For the molecule `COC(CCP(=O)(c1ccccc1)c1ccccc1)(C(=O)c1ccccc1)c1ccccc1` (stereo not given), the growth in the experiment on HCT-15 colon was 52.6%; in the experiment with HT29 colon, 57.5%; with SNB-75 CNS, 84.9%; in the experiment with SNB-19 CNS it was 71.6%; with U251 CNS, 71.3%; in the experiment with PC-3 prostate, -46.2% (active). For the same molecule, the growth with SK-MEL-5 melanoma was 34.3%; in the experiment on UACC-62 melanoma it was 53.8%; in the experiment with LOX IMVI melanoma, 64.6%; with SK-MEL-28 melanoma it was 89.1%.
Consider `O=C(Nc1ncc(Cc2ccc(Cl)cc2)s1)c1ccc2c(c1)OCCO2`, for which the growth with HCT-15 colon is 8.98% (active); in the experiment with HT29 colon, 7.68% (active); in the experiment on SNB-75 CNS, 23%; in the experiment on SNB-19 CNS, 43.4%; with U251 CNS, 17.6%; in the experiment with PC-3 prostate, 30.3%. Besides, the growth with SK-MEL-5 melanoma was -21.3% (active); in the experiment on UACC-62 melanoma, 45.8%; in the experiment on LOX IMVI melanoma, 31.3%; in the experiment with SK-MEL-28 melanoma, 76.2%.
Consider `O=C(Nc1ccccc1CNc1nc(Nc2ccc(OCCN3CCCC3)cc2)ncc1Cl)NC1CCCCC1`, for which the growth in the experiment with HCT-15 colon is 60.7%; with HT29 colon it was 9.11% (active); in the experiment with SNB-75 CNS it was 96.5%; in the experiment with SNB-19 CNS, 91.6%; with U251 CNS it was 70.4%; in the experiment on PC-3 prostate, 84%. Also, the growth with SK-MEL-5 melanoma was 64.6%; in the experiment with UACC-62 melanoma, 97.3%; with LOX IMVI melanoma it was 84.7%; in the experiment on SK-MEL-28 melanoma it was 79.8%.
Take `CCN1CCN(c2cc(C(=O)Nc3cccc(Nc4ccc5c(OC)cccc5n4)c3)cc(C(F)(F)F)c2)CC1`: the growth in the experiment on HCT-15 colon is -15.9% (active); in the experiment on HT29 colon, -60% (active); in the experiment with SNB-75 CNS it was 35.8%; with SNB-19 CNS it was 36%; in the experiment with U251 CNS, 13.9%; with PC-3 prostate, 7.66% (active). For the same molecule, the growth in the experiment with SK-MEL-5 melanoma is -1.86% (active); in the experiment on UACC-62 melanoma, 13%; in the experiment on LOX IMVI melanoma, -94.1% (active); in the experiment on SK-MEL-28 melanoma, -44.4% (active).
For the molecule `CCCCCCCCCCCCCCCCCCOc1ccccc1CC(=O)OCC[N+]1(C)CCCCC1`, the growth in the experiment on HCT-15 colon was 86.3%; with HT29 colon, 31.7%; in the experiment on SNB-75 CNS it was 46.3%; in the experiment with SNB-19 CNS it was 50.6%; with U251 CNS it was 36.9%; in the experiment on PC-3 prostate, 3.03% (active). For the same molecule, the growth is -2.94% (active) in the experiment with SK-MEL-5 melanoma, 33.8% with UACC-62 melanoma, 1.71% (active) in the experiment with LOX IMVI melanoma and 62.5% with SK-MEL-28 melanoma.
On to `Cc1cc([N+](=O)[O-])ccc1NC(=O)c1ccc2c(c1)nc(-c1ccccc1)n2C1CCCCC1`, for which the growth is 51.9% in the experiment on HCT-15 colon; 44.5% in the experiment on HT29 colon; 80.9% with SNB-75 CNS; 119% in the experiment with SNB-19 CNS; 91.4% with U251 CNS; 77.4% with PC-3 prostate. Further, the growth in the experiment with SK-MEL-5 melanoma was 62.3%; in the experiment with UACC-62 melanoma it was 95%; in the experiment on LOX IMVI melanoma, 64%; in the experiment on SK-MEL-28 melanoma, 117%.
